Measured values published in PubChem BioAssay AID1347145 (National Center for Advancing Translational Sciences (NCATS), 2019).
Records with an inconclusive call do not appear. Unmarked numbers belong to inactive results. Calls of active or inactive are those of the source. The call rests on the fitted dose curve; in most records, active means well fitted inhibition curve with a large enough effect; inconclusive means small, poorly fitted or top-dose-only effect; inactive means no such curve, though single readings can be large or run the other way.

Target: N-terminal Xaa-Pro-Lys N-methyltransferase 1 (Homo sapiens) (UniProt Q9BV86)
Sequence (Q9BV86 whole entry, looked up): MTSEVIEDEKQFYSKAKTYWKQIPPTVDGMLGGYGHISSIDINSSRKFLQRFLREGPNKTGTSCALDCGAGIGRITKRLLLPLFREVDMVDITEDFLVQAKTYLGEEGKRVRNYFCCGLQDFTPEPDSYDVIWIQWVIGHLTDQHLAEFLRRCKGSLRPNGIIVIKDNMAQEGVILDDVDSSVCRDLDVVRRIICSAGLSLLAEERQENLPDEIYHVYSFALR
Assay: qHTS Assay for Inhibitors of N-terminal methyltransferase 1 (NTMT1): MTaseGlo Assay Confirmatory Screen, Round 1
Settings: Recombinant NTMT1, MTase-Glo SAH luminescence; series mostly up to 57.1 µM; activity change, negative = inhibition: at the top concentration
Procedure, shortened: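 Luminescence from MTase-Glo conversion of SAH to ATP measured activity after a 30 min RT reaction with 1 µM SPKRIA substrate, 100 µM SAM and 125 nM enzyme. Normalization used no-enzyme and DMSO controls, followed by Hill fitting.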
Potency means the concentration at half of the fitted maximal effect.
Wherever activity change, negative = inhibition is given: 0% is about no effect.

| Compound | activity change, negative = inhibition | Potency |
| --- | --- | --- |
| CNc1ncnc2c1ncn2[C@@H]1O[C@H](CO)[C@@H](O)[C@H]1O | 239% | – |
| COc1cc2c(NC3CCN(C(C)C)CC3)nc(N3CCC(F)(F)CC3)nc2cc1OCCCN1CCCCC1 | -14.1% | – |
| NC[C@H]1O[C@@H](n2cnc3c(N)ncnc32)[C@H](O)[C@@H]1O | – | 19.3 µM (active) |
| Nc1ncnc2c1ncn2[C@H]1O[C@@H](CO)[C@@H](O)[C@H]1N | 2.75% | – |
| CNc1ncnc2c1ncn2[C@@H]1O[C@H](COP(=O)(O)O)[C@@H](O)[C@H]1O | 12.3% | – |
| O=S(=O)(O)c1ccc(Nc2ncnc3c2ncn3[C@@H]2O[C@H](CO)[C@@H](O)[C@H]2O)cc1 | 11.4% | – |
| COc1cc2nc(N3CCCN(C)CC3)nc(NC3CCCCC3)c2cc1OC | 41.1% | – |
| COc1cc2c(NC3CCN(C(C)C)CC3)nc(N3CCCN(C)CC3)nc2cc1OCCCN1CCCC1 | -20.2% | – |
| Nc1ncnc2c1ncn2[C@@H]1O[C@H](C(=O)N2CCN(CC(=O)Nc3cccc4c3CNC4=O)CC2)[C@@H](O)[C@H]1O | -9.79% | – |
| Nc1ncnc2c1ncn2[C@@H]1O[C@H](COP(=O)(O)OP(=O)(O)O)[C@@H](O)[C@H]1O | 7.5% | – |
| Nc1ncnc2c1ncn2[C@H]1C[C@H](O)[C@@H](CO)O1 | 15.6% | – |
| NC(=O)c1ccc[n+]([C@@H]2O[C@H](COP(=O)([O-])OP(=O)(O)OC[C@H]3O[C@@H](n4cnc5c(N)ncnc54)[C@H](O)[C@@H]3O)[C@@H](O)[C@H]2O)c1 | 360% [at 19 µM] | – |
| COc1cc2c(NC3CCN(C)CC3)nc(N3CCCCC3)nc2cc1OCCCN(C)C | -13.2% | – |
| CCCCC#Cc1nc(NC)c2ncn([C@@H]3O[C@@H](CO)[C@H](O)[C@H]3O)c2n1 | 5.36% | – |
| Nc1[nH]c(=O)nc2c1ncn2C1OC(CO)C(O)C1O (configuration not stated) | 0.715% | – |
| COc1cc2nc(N3CCN(C)CC3)nc(NCCN(C)C)c2cc1OC | -1.87% | – |
| COc1cc2c(NC3CCN(C)CC3)nc(N3CCCN(C)CC3)nc2cc1O | 1.05% | – |
| CCCCC#Cc1nc(NC)c2ncn([C@@H]3O[C@H](CO)[C@@H](O)C3O)c2n1 (some centres not stated) | -17.1% | – |
| C/C(=C\CNc1ncnc2c1ncn2[C@@H]1O[C@H](CO)[C@@H](O)[C@H]1O)CO | 35.2% | – |

| Compound | activity change, negative = inhibition | Potency |
| --- | --- | --- |
| COc1cc2nc(N3CCN(C)CC3)nc(NC3CCN(C)CC3)c2cc1OC | -8.09% | – |
| Nc1ccnc2c1ncn2[C@@H]1O[C@H](CO)[C@@H](O)[C@H]1O | – | 17.2 µM (active) |
| OC[C@@H]1O[C@@H](n2cnc3c(NCc4ccco4)ncnc32)[C@H](O)[C@H]1O | 51.5% | – |
| COc1cc2nc(N3CCN(C(N)=O)CC3)nc(NC3CC3)c2cc1OC | -13.1% | – |
| CNc1nc(N2CCCN(C)CC2)nc2cc(OC)c(OC)cc12 | 8.27% | – |
| O=C(Nc1ncnc2c1ncn2[C@@H]1O[C@@H]2COP(=O)(O)O[C@H]2[C@H]1O)c1ccccc1 | 5.01% | – |
| Nc1nc(Cl)nc2c1ncn2[C@@H]1O[C@H](CO)[C@H](O)[C@H]1O | 3.82% | – |
| CNC(=O)[C@H]1O[C@@H](n2cnc3c(NCc4ccc(N)cc4)ncnc32)[C@H](O)[C@@H]1O | 0.731% | – |
| C=C1OC(CO)(n2cnc3c(N)ncnc32)C(O)C1O (configuration not stated) | 5.77% | – |
| Nc1nc2c(ncn2[C@@H]2O[C@H](CO)[C@@H](O)[C@@H]2O)c(=O)[nH]1 | 1.02% | – |
| OCCNc1ncnc2c1ncn2[C@@H]1O[C@@H](CO)[C@H](O)[C@@H]1O | 70.4% | – |
| OC[C@H]1O[C@H](n2cnc3c(NC4CCCC4)nc(Cl)nc32)[C@@H](O)[C@@H]1O | 3.4% | – |
| OC[C@H]1O[C@@H](n2cnc3c(NC4CCCC4)ncnc32)[C@H](O)C1O (some centres not stated) | 6.88% | – |
| Cn1cnc2c(ncn2[C@@H]2O[C@H](CO)[C@@H](O)[C@H]2O)c1=N | 20.8% | – |
| CCCc1cc(C)[nH]c(=O)c1CNC(=O)c1cc(-c2ccc(N3CCN(C(C)C)CC3)nc2)cc2c1cnn2C(C)C | 0.416% | – |
| NC(=S)c1ccc[n+]([C@@H]2O[C@@H](COP(=O)([O-])OP(=O)(O)OC[C@H]3O[C@@H](n4cnc5c(N)ncnc54)[C@H](OP(=O)(O)O)[C@@H]3O)C(O)C2O)c1 (some centres not stated) | 11.4% | – |
| C[S+](CC[C@H](N)C(=O)O)C[C@H]1O[C@@H](n2cnc3c(N)ncnc32)[C@H](O)[C@@H]1O (some centres not stated) | – | inactive |
| Nc1ncnc2c1ncn2[C@@H]1O[C@H](COP(=O)(O)OP(=O)(O)OC[C@H]2OC(O)[C@H](O)[C@@H]2O)[C@@H](O)[C@H]1O (some centres not stated) | 620% | – |
